The text below walks through data of PubChem BioAssay AID372 (MTDP, 2006).

In general, inhibition refers to how much of the control response was suppressed.

Each structure is given as a SMILES string. Where “and” joins values, the source holds several entries; their conditions need not be identical. Identical values can stand only once. Out of some 100,000 compounds screened, about 770 (0.77%) were called active. Cut-off read from the data, not from the text of the source: active = inhibition above about 50%; inactive = the rest. The list comes from a sample in which actives are over-represented; it also holds similar structures and randomly drawn compounds.

For the assay, the target named is Gag-Pol polyprotein (Human immunodeficiency virus type 1 group M subtype B (isolate HXB2)) (UniProt P04585). The experiment in a line: RNase H inhibition, HIV 1 Gag Pol polyprotein, FRET biochemical assay, screening (AID 372). As to conditions: HIV-1 RT RNase H, FRET RNA/DNA substrate fluorescence; at 10 µM; stronger effect = higher value.
In the case of `Cc1ccc(N2C(=O)CC(Cc3ccc(Cl)cc3)C2=O)cc1C` (stereo not given), the inhibition was 5% (inactive).

For the molecule `NC(=O)N/N=C/c1ccccc1OS(=O)(=O)c1ccc([N+](=O)[O-])cc1`, the inhibition is 11% (inactive).

Regarding `O=C(Nc1ccc2oc(-c3cccc(Cl)c3)nc2c1)c1ccc2c(c1)OCCO2`, the inhibition is 37% (inactive).

Turning to `CCOC(=O)c1cnn2c1NC1=C(CCc3ccccc31)C2C(F)(F)F` (stereo not given), the inhibition is 58% (active).

On to `O=C1NC(=O)/C(=C\c2ccc(-c3ccc(C(=O)O)cc3)o2)S1`, for which the inhibition is 6% (inactive).

With `COc1ccc(NC(=O)/C(C#N)=C/c2cn(CC(=O)Nc3ccccc3)c3ccccc23)cc1`, the inhibition is 59% (active).

As to `O=C(Nc1ccc(Cl)cc1)c1cccc(N2C(=O)c3cccnc3C2=O)c1`, the inhibition is 0% (inactive).

As for `Cc1ccccc1NCC(=O)N/N=C\c1c(Br)cc(Br)c(O)c1Br`, the inhibition was 16% (inactive).

As for `CCOc1ccc(/C=C2\SC(=NCc3ccccc3)N(Cc3ccccc3)C2=O)cc1`, the inhibition is 0% (inactive).

Regarding `CCc1c(C)sc(NC(=O)c2ccncc2)c1C(=O)OC`, the inhibition is 73% (active).

Consider `CC(c1ccccc1)C1CC(=O)N(c2ccccc2)C1=O` (stereo not given), for which the inhibition is 0% (inactive).

Consider `O=[N+]([O-])c1cccc(-n2nncc2C23CC4CC(CC(C4)C2)C3)c1`, for which the inhibition was 19% (inactive).

For `COc1cc(/C=N/NC(=O)COc2ccc(Cl)cc2Br)cc(Br)c1O`, the inhibition is 24% (inactive).

For the molecule `COC(=O)c1c(NC(=O)c2c(F)c(F)c(F)c(F)c2F)sc2c1CCCCC2`, the inhibition was 26% (inactive).

For `O=C(N/N=C/c1coc2ccccc2c1=O)c1cc(O)cc(O)c1`, the inhibition was 55% (active).

On to `O=C(NC(=S)Nc1ccc2oc(-c3ccc(Cl)cc3Cl)nc2c1)c1ccc(F)cc1`, for which the inhibition is 17% (inactive).

For `CCOC(=O)C1=C(C)NC2=C(C(=O)CC(C)(C)C2)C1c1cccc(O)c1` (stereo not given), the inhibition was 0% (inactive).

As for `Cc1ccc2oc(-c3ccc(NC(=O)c4ccc5ccccc5c4)cc3)nc2c1`, the inhibition is 52% (active).

Consider `Cc1ccc(-n2nc3cc(C)c(NC(=O)c4ccc(Cl)cc4Cl)cc3n2)cc1`, for which the inhibition was 1% (inactive).

As to `O=C(/C=C/c1ccc2c(c1)OCO2)Nc1ccccn1`, the inhibition is 6% (inactive).

Turning to `COC(=O)C1=C(C)N(C)C(=O)/C1=C\c1ccco1`, the inhibition is 11% (inactive).

Consider `Cc1c(N2C(=O)S/C(=C\c3ccc(N(C)C)cc3)C2=O)c(=O)n(-c2ccccc2)n1C`, for which the inhibition is 67% (active).

Consider `CCOc1ccccc1NC(=O)CCN1C(=O)/C(=C/c2ccc(C)cc2)SC1=S`, for which the inhibition is 56% (active).

`O=C(Nc1nnc(Cc2ccccc2F)s1)Nc1ccc(Cl)cc1Cl`: the inhibition was 18% (inactive).

With `Cc1ccc2oc(-c3ccc(NC(=O)c4ccc(C)c([N+](=O)[O-])c4)cc3)nc2c1`, the inhibition is 0% (inactive).

Take `Cc1no[n+]([O-])c1COc1ccc(/C=C2\NC(=S)NC2=O)cc1`: the inhibition was 4% (inactive).

With `COc1cccc(N2C(=O)/C(=C/c3ccc([N+](=O)[O-])cc3)SC2=S)c1`, the inhibition was 7% (inactive).

`CCN1CCN(CC(=O)N/N=C/c2ccccc2)CC1`: the inhibition is 8% (inactive).

For the molecule `O=C(Nc1ccc(-c2noc(-c3ccccc3F)n2)cc1)c1cccs1`, the inhibition was 10% (inactive).

As to `Cc1ccc(C)n1-c1ccc(C(=O)O)c(Cl)c1`, the inhibition is 16% (inactive).

Regarding `O=C1C=CC(=O)N1c1cccc(Cl)c1`, the inhibition was 19% (inactive).

Consider `COC(=O)c1ccc(-c2ccc(/C=C3/SC(=S)N(c4ccccc4)C3=O)o2)cc1`, for which the inhibition was 4% (inactive).

Consider `COc1cc2ccccc2cc1C(=O)Nc1ccc(Cl)c(Cl)c1`, for which the inhibition was 24% (inactive).

On to `c1ccc(CNc2nc(-c3ccccc3)cc(-c3ccccc3)n2)cc1`, for which the inhibition was 15% (inactive).

With `CCOC(=O)CNC(=O)c1cccc([N+](=O)[O-])c1`, the inhibition was 15% (inactive).

`CCc1c(C)sc(NC(=O)C2CCCO2)c1C(N)=O` (stereo not given): the inhibition was 0% (inactive).

For `Cc1cc(=O)[nH]c(SCC(=O)c2ccc(Br)cc2)n1`, the inhibition is 4% (inactive) and 9% (inactive).

As for `O=C1CC(c2ccccc2)CC(O)=C1C=NCc1ccc(F)cc1` (stereo not given), the inhibition was 8% (inactive).

In the case of `O=C1c2ccccc2C(=O)N1c1ccc(-c2nc3ccccc3[nH]2)cc1`, the inhibition was 0% (inactive).

With `COc1cc(/C=C2\SC(=S)N(Nc3ccccc3)C2=O)ccc1O`, the inhibition was 37% (inactive).

As to `CCCCCC/C(=N\NC(=O)c1ccncc1)c1ccccc1`, the inhibition is 5% (inactive).

With `COc1ccc(C=Nc2ccc(Cl)c(Cl)c2)c2ccccc12`, the inhibition was 32% (inactive).

Take `COc1ccc(OC)c(NC(=O)CN(CCc2ccccc2)S(=O)(=O)c2ccccc2)c1`: the inhibition is 15% (inactive).

As for `O=C1NC(=O)N(c2ccc(Cl)cc2)C(=O)/C1=C\C=C\c1ccccc1[N+](=O)[O-]`, the inhibition is 14% (inactive).

Regarding `COc1ccc(C(C)=O)cc1CSc1cc(C)c2ccccc2n1`, the inhibition is 46% (inactive).

Regarding `COc1ccc(-c2cccc(=O)o2)cc1`, the inhibition was 0% (inactive).

Turning to `CCOc1ccc(N2C(=O)/C(=C/c3cc(Br)c(O)c(OC)c3)C(=O)NC2=S)cc1`, the inhibition was 11% (inactive).

Turning to `O=C(NC(=S)Nc1cc(-c2nc3ccccc3o2)ccc1Cl)c1ccccc1Br`, the inhibition is 9% (inactive).

On to `COc1ccc(NC(=O)C(=O)NCc2ccc(Cl)cc2)cc1`, for which the inhibition was 52% (active).

On to `CCOC(=O)c1sc(N/N=C/c2ccccc2)nc1C`, for which the inhibition was 47% (inactive).

As for `CS(=O)(=O)N(Cc1ccc(C(=O)Nc2ccccc2C(=O)O)cc1)c1ccccc1`, the inhibition was 4% (inactive).

As to `COc1ccc(CNC(=O)CSc2nc3ccccc3[nH]2)cc1`, the inhibition was 3% (inactive).

For `CCOc1ccc(C(=O)NC(=S)Nc2cc(-c3nc4ccc(C)cc4o3)ccc2Cl)cc1`, the inhibition was 29% (inactive).

`O=C(NC(=S)Nc1ccc(Cl)c([N+](=O)[O-])c1)c1ccc(-c2ccccc2)cc1`: the inhibition was 13% (inactive).

Consider `COc1cc(/C=C2\SC(=O)N(c3ccccc3)C2=O)ccc1O`, for which the inhibition was 27% (inactive).

Take `COc1ccccc1C(=S)N1CCOCC1`: the inhibition was 70% (active).

For the molecule `Cc1ccc2nc(-c3ccc(NC(=O)/C=C/c4ccc(Cl)cc4)cc3)oc2c1`, the inhibition was 48% (inactive).

Turning to `COc1ccc(-n2nnnc2C(=Cc2ccc(N(C)C)cc2)c2nnnn2-c2ccc(OC)cc2)cc1`, the inhibition was 9% (inactive).

In the case of `Cc1ccc(/C=C2/SC(=O)N(CO)C2=O)cc1`, the inhibition is 0% (inactive).

In the case of `CCOc1ccc(NC(=S)NC(=O)c2ccc(F)cc2)c([N+](=O)[O-])c1`, the inhibition was 7% (inactive).

Consider `Oc1cc(-c2ccccc2)c2c(c1)C1CCCCC1(N1CCOCC1)O2` (stereo not given), for which the inhibition was 0% (inactive).

As for `Cc1ccccc1C(=O)NC(=S)Nc1cc(-c2nc3ccccc3o2)ccc1Cl`, the inhibition is 53% (active).

As to `O=C(c1ccc([N+](=O)[O-])cc1[N+](=O)[O-])N1CCN(C(c2ccccc2)c2ccccc2)CC1`, the inhibition is 2% (inactive).

Consider `O=C(CSc1nc2ccc([N+](=O)[O-])cc2s1)c1ccc(Cl)cc1`, for which the inhibition is 11% (inactive).

As for `COc1ccc(NC(=O)C(=O)NCc2ccccn2)cc1`, the inhibition was 8% (inactive).

Take `COc1ccc(C(Nc2ccccc2)P(=O)(OC(C)C)OC(C)C)cc1` (stereo not given): the inhibition was 10% (inactive).

As to `Cc1ccc2oc(-c3ccc(NC(=O)c4ccc(C)c(C)c4)cc3)nc2c1`, the inhibition is 20% (inactive).

`O=C(CSc1nc2ccccc2s1)NC1CCCCC1`: the inhibition is 0% (inactive).

On to `Cc1ccccc1NC(=O)c1cc(S(=O)(=O)Nc2ccc(Br)cc2)ccc1Cl`, for which the inhibition is 10% (inactive).

As for `CCc1nc(NC(=O)NS(=O)(=O)c2ccccc2C(=O)OC)nc(OC)n1`, the inhibition was 6% (inactive).

Regarding `COc1ccc(C(=O)NC(=S)Nc2ccc3oc(-c4cccc(F)c4)nc3c2)cc1Br`, the inhibition was 56% (active).

Consider `CCOc1cc(C(=O)Nc2ccc3c(c2)C(=O)c2ccccc2C3=O)cc(OCC)c1OCC`, for which the inhibition was 0% (inactive).

Consider `Fc1ccccc1COc1cccc(/C=N/Nc2ccccc2)c1`, for which the inhibition was 11% (inactive).

As to `COc1cc(NC(=S)NC(=O)c2ccc(C)c(C)c2)ccc1NC(=O)c1cc2ccccc2o1`, the inhibition was 15% (inactive).

In the case of `CC1(C)CC(=O)c2cc(C(=O)NCc3ccccc3)c(=O)n(-c3ccccc3)c2C1`, the inhibition is 15% (inactive).

For the molecule `COC(=O)c1c(C)oc2cc(Br)c(OC(=O)c3cccc([N+](=O)[O-])c3)cc12`, the inhibition is 0% (inactive).

Turning to `O=[N+]([O-])c1ccc(N/N=C/c2ccc(O)c(O)c2)cc1`, the inhibition is 57% (active).

As to `CC(=O)C1C(=O)c2cc([N+](=O)[O-])ccc2C1=Nc1ccc(Br)cc1` (stereo not given), the inhibition was 6% (inactive).

On to `O=C(/C=C/c1cccc([N+](=O)[O-])c1)Nc1ccc(-c2nc3ccccc3o2)c(O)c1`, for which the inhibition was 14% (inactive).

`O=C(Nc1ccc(I)cc1)c1ccc([N+](=O)[O-])o1`: the inhibition is 0% (inactive).

For the molecule `COc1cc(NC(=S)NC(=O)c2cccc(F)c2)ccc1NC(=O)c1cc2ccccc2o1`, the inhibition is 58% (active).

Turning to `COc1cccc(N/C=C(\C#N)c2nc(-c3ccc(O)c(OC)c3)cs2)c1`, the inhibition is 13% (inactive).

On to `O=C(Nc1nnc(-c2ccc3c(c2)OCO3)s1)c1sc2ccccc2c1Cl`, for which the inhibition is 5% (inactive).

As for `COc1ccc(OC)c(/C=N/NC(=O)CSc2nc3ccccc3n2C)c1`, the inhibition was 20% (inactive).

As for `CCN1C(=O)/C(=C\c2cc(Cl)ccc2O)SC1=S`, the inhibition is 16% (inactive).

`CCOC(=O)C1=C(C)N=c2s/c(=C\c3ccc(O)c(OC)c3)c(=O)n2C1c1cc(OC)ccc1OC` (stereo not given): the inhibition was 0% (inactive).

On to `COc1cc(NC(=O)c2ccc(Cl)c([N+](=O)[O-])c2)ccc1NC(=O)c1ccco1`, for which the inhibition was 5% (inactive).

Regarding `Cc1ccccc1-n1c(O)c(C=NCc2ccccc2F)c(=O)[nH]c1=O`, the inhibition is 9% (inactive).

As to `O=C(/C=C/c1ccccc1Cl)c1c(-c2ccccc2)c2cc(Cl)ccc2[nH]c1=O`, the inhibition was 35% (inactive).

For the molecule `Cc1ccc([N+](=O)[O-])cc1/C=C1/C=C(c2ccccc2)OC1=O`, the inhibition is 57% (active).

`CCc1ccc(C2Nc3ccccc3NC3=C2C(=O)CC(c2ccc(OC)cc2)C3)s1` (stereo not given): the inhibition was 7% (inactive).

For the molecule `COc1ccccc1CC(=O)Nc1cccc(C)c1`, the inhibition is 0% (inactive).

Consider `CCOC(=O)C1=C(C)N=c2s/c(=C\c3ccc(-c4cc(Cl)ccc4Cl)o3)c(=O)n2C1c1ccc(OC)cc1` (stereo not given), for which the inhibition was 50% (active).

In the case of `COc1ccc(-c2csc(/C(C#N)=C/Nc3ccc(S(=O)(=O)Nc4nccs4)cc3)n2)cc1`, the inhibition is 6% (inactive).

`O=C1OC2C=CC(Br)=CC2C=C1C(=O)N1CCSC1c1ccc2c3c(cccc13)CC2` (stereo not given): the inhibition is 6% (inactive).

Consider `O=C(Cn1cc(/C=C2/C(=O)NC(=O)N(c3ccc(Cl)cc3)C2=O)c2ccccc21)Nc1ccccc1`, for which the inhibition was 11% (inactive).

In the case of `O=C1/C(=C\c2ccc(O)c(O)c2)SC(=S)N1c1ccc(F)cc1`, the inhibition was 74% (active).

For `O=C(Nc1ccc(Cl)c([N+](=O)[O-])c1)c1ccc(-c2ccc(Cl)c(Cl)c2)o1`, the inhibition was 7% (inactive).

As for `Cc1ccc(C(=O)Nc2ccc(Cc3ccncc3)cc2)cc1[N+](=O)[O-]`, the inhibition is 5% (inactive).

For `CCOC(=O)c1ccc(N2NC(=O)/C(=C/c3ccccc3O)C2=O)cc1`, the inhibition was 14% (inactive).

Consider `CC(=O)Nc1nc2c(s1)C(=O)NCCC2`, for which the inhibition was 5% (inactive).

In the case of `CCCOc1ccc(C(=O)NCc2ccccc2)cc1`, the inhibition is 6% (inactive).

Consider `O=C1S/C(=C/c2ccc(O)c(O)c2)C(=O)N1c1ccccc1`, for which the inhibition is 60% (active).

For `Cc1cccc(NC(=O)/C(C#N)=C\c2cc(C)n(-c3ccc(C)c(C)c3)c2C)c1`, the inhibition is 10% (inactive).

Regarding `COc1ccc(CNC(=O)CN(c2ccccc2OC)S(=O)(=O)c2ccccc2)cc1`, the inhibition is 9% (inactive).
